A short description of assay [1]: NCI Yeast Anticancer Drug Screen. Data for the rad50 strain (AID 155).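 Further: 0% = growth of vehicle-only cultures of the same strain.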 The settings on record: S. cerevisiae rad50 strain growth inhibition; at 50.0 µM; stronger effect = higher value. The method in brief: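 Vehicle-treated cultures provide the reference for the growth inhibition reported for compound-exposed, repair-deficient yeast.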
The nature of assay [2]: NCI Yeast Anticancer Drug Screen. Data for the mec2-1 strain (AID 157). The conditions noted are these: S. cerevisiae mec2-1 strain, at 50.0 µM, stronger effect = higher value. In short, it runs like this:
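mec2-1 yeast strain, carrying an alteration in DNA damage repair or cell cycle control, was exposed to compounds; growth inhibition was measured relative to vehicle-treated controls.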

Assay [3] can be described thus: NCI Yeast Anticancer Drug Screen. Data for the sgs1 mgt1 strain (AID 161).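 Further: 0% = growth of cultures given vehicle only.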 The settings on record: S. cerevisiae sgs1 mgt1 strain, at 50.0 µM, stronger effect = higher value. In short, it runs like this:
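Yeast cells carrying a defined DNA-repair defect were exposed to test compounds. Growth inhibition was measured relative to vehicle-treated controls.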

The nature of assay [4]: NCI Yeast Anticancer Drug Screen. Data for the cln2 rad14 strain (AID 165).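 Further: 0% = growth equal to vehicle treated cultures.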 The settings on record: S. cerevisiae cln2 rad14 strain, at 50.0 µM, stronger effect = higher value. In short, it runs like this:
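Yeast carrying cln2 and rad14 alterations (cell cycle control and DNA damage repair) were exposed to compounds. Growth inhibition was measured against vehicle-treated controls.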

The nature of assay [5]: NCI Yeast Anticancer Drug Screen. Data for the bub3 strain (AID 167). The conditions noted are these: S. cerevisiae bub3 mutant strain, at 50.0 µM, stronger effect = higher value. In short, it runs like this:
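Mutant yeast screening strain plus compound; vehicle-treated cultures serve as the 0% inhibition reference.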

The nature of assay [6]: NCI Yeast Anticancer Drug Screen. Data for the mlh1 rad18 strain (AID 175). The settings on record: S. cerevisiae mlh1 rad18 strain growth inhibition; at 50.0 µM; stronger effect = higher value. The method in brief: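 Growth inhibition of the yeast strain was measured after compound exposure and expressed relative to vehicle-treated controls. The strain carries defined defects in DNA damage repair.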

Results on 21 molecules are retold here after PubChem BioAssay (NCI).

The panel holds about 79,000 compounds, 15% with a hit somewhere; the sample as a whole holds those more often. Values without a mark were called inactive. The source made the active and inactive calls. No stated cut-off is given here; in the data, active means growth inhibition above about 70%; inactive means the rest.

Regarding `CCC(Cc1ccco1)C(=O)NC(N)=O` (stereo unspecified), the growth inhibition was -10.2% in assay [1]; 4.4% in assay [2]; -9.8% in assay [3]; -9.1% in assay [4]; 0.65% in assay [5]; 11.3% in assay [6].
With `CC(=O)c1cc(C(C)=O)c2cc(C)cc(O)c2c1O`, the growth inhibition in assay [1] is 15.7%; in assay [2], -13.9%; in assay [3], 8.45%; in assay [4] it was 1.9%; in assay [5] it was 13.9%; in assay [6] it was -9.7%.
For `CCCCCCCCCCO`, the growth inhibition in assay [1] was -1.6%; in assay [2], 4.6%; in assay [3], -5.15%; in assay [4] it was 5.45%; in assay [5] it was 3.2%; in assay [6], -1.6%.
As to `CC(C)(C)C(=O)Nc1c(Cl)c(C2CC2)nn1-c1ccccc1`, the growth inhibition in assay [1] is 7.55%; in assay [2], -0.55%; in assay [3] it was 24.7%; in assay [4], 11.3%; in assay [5] it was 22.4%; in assay [6], 19.4%.
On to `O=C1C(c2ccccc2)=[N+]([O-])c2cc([N+](=O)[O-])ccc21`, for which the growth inhibition in assay [1] was -15.8%; in assay [2] it was 5.65%; in assay [3], 13.8%; in assay [4] it was 23.2%; in assay [5], 14.8%; in assay [6] it was 36%.
For the molecule `c1ccc2c(c1)C(=Nc1ccc(N=C3c4ccccc4-c4ccccc43)cc1)c1ccccc1-2`, the growth inhibition in assay [1] is 1.8%; in assay [2] it was -0.55%; in assay [3], -5.7%; in assay [4], -1%; in assay [5] it was -27.4%; in assay [6] it was -20.6%.
On to `CC(=O)NC1CCCCC1C1CCC([N+](=O)[O-])CC1` (stereo unspecified), for which the growth inhibition in assay [1] is 12.6%; in assay [2] it was -1.75%; in assay [3], -12.5%; in assay [4], 12.7%; in assay [5], 6.9%; in assay [6] it was 6.05%.
Regarding `CC(C)(C)c1ccc2c(c1)CNCCNCCNCc1cc(C(C)(C)C)ccc1OCC1(CO2)COc2ccc(C(C)(C)C)cc2CNCCNCCNCc2cc(C(C)(C)C)ccc2OC1`, the growth inhibition in assay [1] was 91% (active); in assay [2], 93% (active); in assay [3], 92% (active); in assay [4], 91.2% (active); in assay [5], 92.2% (active); in assay [6] it was 89.8% (active).
Take `Cn1nc2ccccc2cc1=O`: the growth inhibition in assay [1] was 20.7%; in assay [2], 2.65%; in assay [3] it was -2.1%; in assay [4], 14.2%; in assay [5], 10.8%; in assay [6], 14.9%.
For `COC(=O)/C=C1/Nc2c(N)nc(N)nc2NC1=O`, the growth inhibition is 15.1% in assay [1]; 8.2% in assay [2]; 5.95% in assay [3]; -2.1% in assay [4]; -0.9% in assay [5]; 3.15% in assay [6].
In the case of `C=CCOC(=O)CCC(=O)OCC=C`, the growth inhibition in assay [1] is 3.45%; in assay [2], 6.2%; in assay [3], -4.65%; in assay [4], -15.4%; in assay [5], 5.8%; in assay [6] it was -4.35%.
Consider `O=C(c1ccccc1)C(c1ccccc1)(c1ccccc1)c1ccccc1`, for which the growth inhibition is -4.1% in assay [1]; 6.2% in assay [2]; -17.3% in assay [3]; -30% in assay [4]; -10.2% in assay [5]; 24.1% in assay [6].
As to `CC(=O)NS(=O)(=O)c1ccc(N=C=S)cc1`, the growth inhibition in assay [1] was -7.25%; in assay [2] it was 1.85%; in assay [3], -12.8%; in assay [4] it was -19.4%; in assay [5], -2.9%; in assay [6] it was -1.05%.
Consider `COc1cc2c(cc1OC)C(=O)C1(CO)COC(=O)C1C2` (stereo unspecified), for which the growth inhibition is -7.7% in assay [1]; -19% in assay [2]; -2.15% in assay [3]; -1.4% in assay [4]; -1% in assay [5]; 5.9% in assay [6].
As to `Cc1cc(=O)n2c(n1)Nc1ccccc1C2`, the growth inhibition is 22.5% in assay [1]; -26% in assay [2]; 2.75% in assay [3]; 1.65% in assay [4]; 46.4% in assay [5]; 6.8% in assay [6].
Regarding `CCCCCCCCCSc1nc2ccccc2s1`, the growth inhibition in assay [1] is 12.8%; in assay [2], 6.25%; in assay [3], 18.2%; in assay [4] it was 5.45%; in assay [5], 14.5%; in assay [6] it was -10.1%.
On to `COc1ccc(N=C2SC(=N/N=c3\sc4ccccc4n3C)SC2=Nc2ccc(OC)cc2)cc1`, for which the growth inhibition in assay [1] is 4.15%; in assay [2], -32.9%; in assay [3] it was -2.9%; in assay [4], -41.1%; in assay [5], 28.9%; in assay [6], -12.7%.
On to `C1=C(c2ccccc2)CCCC1`, for which the growth inhibition was 17.1% in assay [1]; 3.55% in assay [2]; 4.2% in assay [3]; 14.4% in assay [4]; -9.4% in assay [5]; 4.45% in assay [6].
Regarding `CCCC(CCC)(CCC)CCN(C)C`, the growth inhibition in assay [1] is -6.85%; in assay [2], -5.95%; in assay [3], -14.9%; in assay [4], -23.9%; in assay [5], -8.65%; in assay [6], -33.8%.
Take `CC(C)OCCOCCO`: the growth inhibition in assay [1] was 7.65%; in assay [2], -10.5%; in assay [3], -4.85%; in assay [4], -24.9%; in assay [5] it was 10.1%; in assay [6], -1.2%.
Consider `CC(C)(C)NC(=O)c1cccc(C(N)=O)n1`, for which the growth inhibition in assay [1] is -10.4%; in assay [2], -16.1%; in assay [3], -11.8%; in assay [4], -21.6%; in assay [5], -4.25%; in assay [6] it was -0.6%.
